Screen size: about 2,400 compounds; about 95 (4%) were called active. Not shown: some 3% with an inconclusive outcome.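 The calls were made as follows: active = compounds lowering signal whose fitted AC50 is at most ten times the top tested dose; inconclusive = flat fit with moderate inhibition, or poor curve fit; inactive = the rest.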 The list is a sample of the results. Entries with a potency or affinity are not part of this list.

The nature of the test: GFP reporter loss versus dox-driven RFP – NIH3T3 R4 cells, cherry-pick, set 3, dose response (AID 493083). As to conditions: NIH3T3 R4 HSF-1 GFP reporter, heat shock, 48 h; series mostly up to 19.5 µM.
Consider `COc1ccc(N2CCN(c3ccc(NC(=O)NN)cc3)CC2)cc1`, for which the call was inactive. The value for `Cc1cc(NC(=O)c2ccc3nc(C)sc3c2)no1` was “inactive”. The same measure for `COc1ccccc1N1CCN(C(=S)Nc2ccc(F)cc2)CC1`: “inactive”; for `O=c1[nH]cc(S(=O)(=O)c2ccccc2)[nH]1`: “inactive”. For the compound `CC1CCN(CC(=O)NC2CCCCC2)CC1`, the result was inactive.

As for `CCS(=O)(=O)N1CCN(C(=O)c2ccccc2)CC1`, the compound was called inactive. The value for `Cc1ccc2c(c1)c(C)c(C)n2CC(O)Cn1nnc2ccccc21` (stereo not drawn) was “inactive”; that for `O=S1(=O)N[C@H](c2ccccc2)C[C@H](c2ccc(C(F)(F)F)cc2)O1` was “inactive”. `CC(C)[C@H](NC(=O)Cc1ccccc1)C(=O)OCc1cc(=O)n2c(n1)sc1ccccc12`: the call was inactive. With `Cc1ccc(CN2CCN(Cc3cccc(OCCO)c3)CC2CCO)o1` (stereo not drawn), the outcome was inactive.

`Fc1ccc(-n2cc(CNCCc3ccccn3)c(-c3ccccc3Cl)n2)cc1`: the compound was classed as inactive. The value for `Cc1ccc(-c2nn(-c3ccccc3)cc2CN(C)C(=O)CCC(=O)O)cc1C` was “inactive”; that for `CN=c1scc(-c2ccccc2F)n1/N=C/c1ccc[nH]1` was “inactive”; that for `CN=c1scc(-c2cccs2)n1/N=C/c1ccccc1O` was “inactive”.

As for `CN(C)S(=O)(=O)c1ccc(-c2csnn2)s1`, the outcome was inactive. For `CCn1c(C(C#N)/C(=N\S(=O)(=O)c2cccs2)c2ccccc2)nc2ccccc21` (stereo not drawn), the outcome was inactive. In the case of `Cc1ccc(S(=O)(=O)N2CCC(C(=O)N[C@@H](Cc3ccccc3)C(=O)O)CC2)cc1`, the outcome was inactive. On to `CCN1C(=O)c2ccccc2S(=O)c2ccc(C(=O)NCc3ccc(OC)cc3)cc21` (stereo not drawn), for which the call was inactive. Consider `Cc1ccc(C(=O)Nc2cc3ccccc3oc2=O)cc1`, for which the call was inactive.

Take `Cc1nc2ccc(NC(=O)N3CCSCC3)cc2s1`: the call was inactive. For the compound `COc1ccc(CNC(=O)CCCNC(=O)c2ccc(Cl)cc2)cc1OC`, the outcome was inactive. Regarding `COC(=O)c1cc(S(=O)(=O)NCc2ccc(F)cc2)cn1C`, the result was inactive. `C=CCOc1ccccc1CN(C(=O)CCl)c1ccc2c(c1)OCO2`: the compound was classed as inactive.

Source of the values: PubChem BioAssay AID493083 (Broad Institute, 2011).
